In PubChem BioAssay AID652020 (National Center for Advancing Translational Sciences (NCATS), 2013):
The other results are listed elsewhere or left out. Results filed as inconclusive are left out. Unmarked numbers belong to inactive results. Calls follow the shape of the dose curve; as a rule, active = well fitted curve in the direction sought with a large enough effect; inconclusive = small, poorly fitted or top-dose-only effect, or another doubt; inactive = no such curve, though single readings can be large or run the other way.

target: Glutathione reductase, mitochondrial (Homo sapiens) (UniProt P00390); assay: qHTS Assay for Inhibitors of Mammalian Selenoprotein Thioredoxin Reductase 1 (TrxR1): Counterassay in Glutathione Reductase (GR); conditions: purified GR, DTNB reduction absorbance 405 nm kinetic; series mostly up to 57.1 µM; activity change, negative = inhibition: at the top concentration
Sequence (P00390 whole entry, looked up): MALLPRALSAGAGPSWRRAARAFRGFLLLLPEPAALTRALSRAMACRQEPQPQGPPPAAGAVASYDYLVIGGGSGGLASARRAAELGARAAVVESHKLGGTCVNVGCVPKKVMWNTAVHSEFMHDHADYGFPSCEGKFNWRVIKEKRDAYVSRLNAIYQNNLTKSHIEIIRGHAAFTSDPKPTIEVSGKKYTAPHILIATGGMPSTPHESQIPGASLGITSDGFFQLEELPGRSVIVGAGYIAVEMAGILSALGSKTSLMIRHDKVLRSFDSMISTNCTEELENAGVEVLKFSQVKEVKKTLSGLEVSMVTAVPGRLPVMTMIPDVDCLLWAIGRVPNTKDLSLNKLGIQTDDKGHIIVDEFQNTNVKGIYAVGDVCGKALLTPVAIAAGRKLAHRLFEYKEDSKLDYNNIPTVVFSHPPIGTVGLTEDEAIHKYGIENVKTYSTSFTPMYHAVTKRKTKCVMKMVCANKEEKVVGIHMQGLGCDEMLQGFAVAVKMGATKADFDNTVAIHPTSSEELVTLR
Description: The selenoprotein thioredoxin reductase (TrxR; EC 1.8.1.9) is a FAD containing homodimeric pyridine nucleotide-disulfide oxidoreductase with many cellular roles. Together with NADPH and its prime substrate thioredoxin (Trx), the enzyme forms the core of the Trx system. The mammalian Trx system exerts a wide spectrum of functions including redox regulation, antioxidant defense, regulation of transcription factors as well as support of cell growth and replication. Many of these functions involve the reduction of Trx, which may subsequently reduce a number of different substrates including ribonucleotide reductase, peroxiredoxins or NFkB. Mammalian TrxR itself also has a broad substrate specificity, reducing both protein and non-protein substrates, including low molecular weight compounds such as dehydroascorbate, lipoic acid, ubiquinone, and juglone. In addition, several drugs in clinical use for anticancer treatment are indeed known to target TrxR1. This assay is counterassay using a yeast glutathione reductase (GR) assay. The desired outcome is inactivity in this assay. NIH Molecular Libraries Probe Production Network [MLPCN] NIH Chemical Genomics Center [NCGC] MLPCN Grant: MH090846 Assay Provider: Elias Arner, Karolinska Institute
Three microliters of reagents (100 microM NADPH and 60 nM hGR or 100 microM NADPH as no-enzyme control) was dispensed into 1,536-well black clear-bottomed plates (Buffer: 0.1 M potassium phosphate, pH 7.4/10 mM EDTA, 0.01 % Tween-20). Compounds (23nl) was transferred via Kalypsys pin tool equipped with 1536-pin array. The plates were incubated for 15 min at room temperature, and 1microl aliquot of 500 microM NADPH was added, immediately followed by a 1 microl aliquot of 15 mM DTNB (3 mM final concentration) to start the reaction. The plate was transferred to a ViewLux high-throughput CCD imager (Perkin-Elmer, Wellesley, MA) where kinetic measurements (one read per 5 min for 6 reads, total time 25 min) of the TNB absorbance was acquired using a 405 excitation filter.

Row | SMILES | activity change, negative = inhibition [%]
1 | CC1CCN(C(=O)c2ccc(S(=O)(=O)Cc3cc(F)ccc3F)c([N+](=O)[O-])c2)CC1 | -12.9
2 | Cc1ccccc1-c1nc(CS(=O)(=O)CC(=O)N2CCc3ccccc3C2)c(C)o1 | -11
3 | O=C(/C=C/c1ccco1)Nc1cccc(-c2nc3ccccc3[nH]2)c1 | -21.6
